In one assay the test system is IL-6-GFP PC-9GR. Kind of assay: cell viability (CCK-8 OD) relative to DMSO control (fraction of control); higher = more viable cells. The note with it: compound concentration: 10 uM; treatment time: 48 h. The procedure, abridged: (§1)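 In 96-well plates, 3000 cells/well of PC-9 or PC-9GR lung cancer cells with lentiviral IL-6-GFP overexpression received each compound of a purchased 510-compound library at a final 10 μM for 48 h. Viability, measured by CCK-8 absorbance, is each well's optical density relative to the vehicle control well. Data come from two independent replicates.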

The test system of a further assay is IL-6-GFP PC-9. The assay is described as above. Conditions: compound concentration: 10 uM; treatment time: 48 h. In a few lines:
as §1

± gives the standard deviation of the averaged measurements.

Regarding `COc1cc(C2Oc3cc(C4Oc5cc(O)cc(O)c5C(=O)C4O)ccc3OC2CO)ccc1O` (configuration not stated) [Silibinin], the cell viability in the assay with IL-6-GFP PC-9GR was 1.36 ± 0.07; in the assay with IL-6-GFP PC-9, 1.15 ± 0.099.
For the compound `CC(C(=O)O)c1ccc2c(c1)CC(=O)c1ccccc1S2` (configuration not stated) [Zaltoprofen], the cell viability amounted to 0.953 ± 0.054 in the assay with IL-6-GFP PC-9GR and 0.542 ± 0.067 in the assay with IL-6-GFP PC-9.
Take `CC(C)=CCC/C(C)=C/CC/C(C)=C/CCC(=O)OC/C=C(\C)CCC=C(C)C` [Gefarnate]: the cell viability with IL-6-GFP PC-9GR amounted to 0.851 ± 0.023; with IL-6-GFP PC-9 it was 1.06 ± 0.17.
In the case of `O=C(O)c1ccccc1Nc1cccc(C(F)(F)F)c1` [Flufenamic acid], the cell viability in the assay on IL-6-GFP PC-9GR came to 1.15 ± 0.34; in the assay on IL-6-GFP PC-9, 1.14 ± 0.15.
With `Cc1c(C(=O)Nc2ccc(N3CC(C)OC(C)C3)nc2)cccc1-c1ccc(OC(F)(F)F)cc1` (configuration not stated) [Sonidegib (Erismodegib, NVP-LDE225)], the cell viability in the assay with IL-6-GFP PC-9GR stood at 1.05 ± 0.049; in the assay with IL-6-GFP PC-9, 1.0769 ± 0.001.
Consider `COc1c2occc2cc2ccc(=O)oc12` [Methoxsalen], for which the values for the cell viability in the assay on IL-6-GFP PC-9GR and with IL-6-GFP PC-9 were 0.933 ± 0.062 and 0.839 ± 0.23, respectively.
With `O=S(=O)([O-])CCS.[Na+]` [Mesna], the cell viability worked out at 1.23 ± 0.2 with IL-6-GFP PC-9GR and 0.95 ± 0.07 with IL-6-GFP PC-9.
Consider `COc1cc2nccc(Oc3ccc(NC(=O)C4(C(=O)Nc5ccc(F)cc5)CC4)cc3)c2cc1OC.O=C(O)CC(O)C(=O)O` [Cabozantinib malate (XL184)], for which the figures for the cell viability in the assay with IL-6-GFP PC-9GR and with IL-6-GFP PC-9 were 0.81 ± 0.13 and 0.958 ± 0.062, respectively.
As for `O=C(/C=C/c1cccc(S(=O)(=O)Nc2ccccc2)c1)NO` [Belinostat (PXD101)], the figures for the cell viability in the assay with IL-6-GFP PC-9GR and in the assay on IL-6-GFP PC-9 were 0.374 ± 0.026 and 0.262 ± 0.075, respectively.
As for `COc1ccc2cc(CCC(C)=O)ccc2c1` [Nabumetone], the values for the cell viability in the assay with IL-6-GFP PC-9GR and with IL-6-GFP PC-9 were 1.29 ± 0.24 and 1.11 ± 0.13, respectively.
As to `O=C(CCCCCCC(=O)Nc1ccccc1)NO` [Vorinostat (SAHA, MK0683)], the figures for the cell viability with IL-6-GFP PC-9GR and in the assay on IL-6-GFP PC-9 were 0.449 ± 0.048 and 0.418 ± 0.095, respectively.

The record behind these values is the supplement of paper PMC8866396.
